Results published in PubChem BioAssay AID493168 (National Center for Advancing Translational Sciences (NCATS), 2011).
Results filed as inconclusive are left out. Activity calls are given as the source filed them. Calls follow the shape of the dose curve; as a rule, active = well fitted inhibition curve with a large enough effect; inconclusive = small, poorly fitted or top-dose-only effect, or effect the other way; inactive = flat fitted curve, though single readings scatter.

These compounds were tested against Ubiquitin carboxyl-terminal hydrolase 2 (Homo sapiens) (UniProt O75604) (assay: Confirmation Assay for Inhibitors of Ubiquitin-specific Protease USP2a Using CHOP2 as the Reporter). Conditions: USP2 core, Ub-CHOP2 coupled reporter fluorescence; series mostly up to 38.3 µM; activity change, negative = inhibition: at the top concentration.
Ubiquitin carboxyl-terminal hydrolase 2 (Homo sapiens), sequence (O75604 whole entry, looked up): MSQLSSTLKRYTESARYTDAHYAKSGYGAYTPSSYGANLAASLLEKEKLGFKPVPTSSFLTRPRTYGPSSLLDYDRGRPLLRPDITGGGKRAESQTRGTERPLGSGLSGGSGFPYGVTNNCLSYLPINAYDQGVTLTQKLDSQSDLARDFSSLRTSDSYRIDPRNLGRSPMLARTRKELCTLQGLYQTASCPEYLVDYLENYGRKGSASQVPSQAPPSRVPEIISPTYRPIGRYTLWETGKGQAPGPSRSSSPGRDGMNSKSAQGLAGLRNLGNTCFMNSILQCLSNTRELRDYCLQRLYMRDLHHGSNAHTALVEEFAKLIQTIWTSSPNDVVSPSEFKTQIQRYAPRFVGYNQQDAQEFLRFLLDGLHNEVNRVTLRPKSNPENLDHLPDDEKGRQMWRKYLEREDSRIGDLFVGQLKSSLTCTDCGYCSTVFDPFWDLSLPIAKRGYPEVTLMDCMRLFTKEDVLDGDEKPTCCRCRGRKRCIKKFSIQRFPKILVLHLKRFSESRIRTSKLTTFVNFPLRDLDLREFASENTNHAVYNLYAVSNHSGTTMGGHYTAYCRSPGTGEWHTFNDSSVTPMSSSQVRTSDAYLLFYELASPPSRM
How it was run: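 USP2 core (10 nM final) was preincubated with compound for 30 min at RT in Tris-HCl pH 8.0, CaCl2, beta-mercaptoethanol, CHAPS. Ub-CHOP2 and reporter substrate (25 nM final each) were added, and fluorescence (Ex 485/Em 531 nm) was read after 60 min.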
Also: nearly all actives have a fitted effect of over 55% in size.
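For activity change, negative = inhibition in this document: plate controls were DMSO wells for no effect and full inhibition by NEM control for full effect.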
Potency is read from the fitted curve at half-maximal effect.

Activity change, negative = inhibition, inactive:
COC(=O)c1[nH]c(=O)c2ccccc2c1OCc1ccccc1 -3.77%
CCN1C(=O)C(NC(C)=O)c2cc(OC)ccc21 (stereo not given) 1.61%
N#CCc1ccc(NC(=O)/C=C/c2ccc([N+](=O)[O-])o2)cc1 -10.8%
CC1CCCCC1NC(=O)CSCC(=O)O (stereo not given) 0.575%
Cc1c(NC(=O)C2CCCN(S(=O)(=O)c3cnc[nH]3)C2)c(=O)n(-c2ccccc2)n1C (stereo not given) 4.21%
Cc1ccc(C2=N/C(=C\c3c(C)nn(-c4ccccc4)c3N3CCCC3)C(=O)O2)cc1 5.3%
CCCCCCCC/C=C\CCCCCCCC(=O)NCCc1ccc(O)c(O)c1 -5.03%
CCOC(=O)c1c(-c2ccc(C)o2)csc1NC(=O)COC(=O)c1ccc(NC(N)=O)cc1 -4.42%
CCOC(=O)c1[nH]c2ccc(OC)cc2c1NC(=O)CCN1CCCC(C)C1 (stereo not given) -2.89%
O=C(CC(C(=O)O)C1CCCO1)NCCc1ccc2c(c1)OCO2 (stereo not given) 4.46%
Cc1ccc(-c2c(C#N)c(N)nc3c2CCCCC3)o1 3.04%
COCc1cc(C)nc(SCC[N+](C)(C)CC(=O)Nc2cccc(C(F)(F)F)c2)c1C#N -13.5%
Cc1ccc(S(=O)(=O)Cc2ccc(C(=O)N3CCN(c4ccccn4)CC3)o2)cc1 -2.6%

Potency, active:
C#CCOCCOCCOCCNc1nc(N2CCN(C(=O)CCCCCCCCCCNC(=O)Cn3cc(CCCCCN)nn3)CC2)nc(N2CCN(C(=O)CCCCCCCCCCNC(=O)[C@H]([C@@H](C)CC)n3cc(CCCCCN)nn3)CC2)n1 4.65 µM
CCOc1ccc(C=NNc2ccc(S(=O)(=O)Nc3ccccc3C(=O)O)cc2[N+](=O)[O-])cc1 7.36 µM
